Assay [1] in a line: Her2 expression decrease, cell viability multiplex – SKBR3 breast tumor cells, AlphaScreen, ATP viability, primary screen (AID 461;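 active = Her2 level under about 52% in both replicate screens, with viability over 70% of control, limit read from the data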;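 for Her2 level: lower value means less Her2 protein in the cells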;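 for viability: percent of carrier control wells set as 100% viability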). To be noted: SKBR3 Her2 protein level, 18-24 h, measured here: SKBR3 viability, ATP luminescence, at 10 µM.
Assay [2] addresses Receptor tyrosine-protein kinase erbB-2 (Homo sapiens) (UniProt P04626). The description is as above. Conditions: 18-24 h, at 10 µM, stronger effect = lower value.
Assay [3] is described as follows: reduced viability of SK-BR-3 breast cancer cells – cell-based, 24 h, human, pilot screen (AID 572;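 active = viability at or below 10% of carrier control in both of two separate runs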;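 note: compound exposure lasted between 18 and 24 h rather than exactly 24 h; 100% = carrier-treated control wells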). Conditions: SK-BR-3 viability, CellTiter-Glo luminescence, at 10 µM, stronger effect = lower value. Background: In ATP-based viability assays light output follows the ATP content of the culture.
Assay [4] is described as follows: HUVEC growth inhibition – cell-based, human, primary screen (AID 575;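 active = viability at or below 30% in both replicate assays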;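 note: 100% = median of untreated cell wells with 0.1% DMSO on each plate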). Conditions: HUVEC proliferation, CellTiter-Glo luminescence, 72 h; at 10 µM; stronger effect = lower value.
Assay [5] in a line: H69AR cell proliferation blockers – human, duplicate replicates, primary screen (AID 580;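 active = viability at or under a set limit in both replicates, limit being median viability minus 3 SD, cut at about 48% in these data, passing the limit was not always enough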;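 note: 100% = mean luminescence of untreated wells and 0% = no signal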). To be noted: H69AR lung tumor cells viability, ATP luminescence, 72 h; at 10 µM; stronger effect = lower value.
A short description of assay [6]: MRP1 drug-resistance reversers in H69AR cells – cell-based, doxorubicin co-treatment, pilot screen (AID 601). Conditions: CellTiter-Glo, 72 h, at 10 µM; for differential viability (reversal): stronger effect = higher value.
Assay [7] is described as follows: yeast transport mutant growth inhibition pilot in 384-well plates, post-Golgi transport modulator project (AID 636; in the data active = inhibition above about 31%). Conditions: absorbance 615 nm, about 18 h, stronger effect = higher value.
Assay [8] can be described thus: growth suppression of yeast trafficking mutant, preliminary HTS, modulators of trafficking downstream of Golgi apparatus project, 1536-format plate, OD 615 nm (AID 637; in the data active = inhibition above about 30%). To be noted: yeast transport mutant growth, absorbance 615 nm, 18 h; stronger effect = higher value.
The nature of assay [9]: S. cerevisiae growth inhibition in permissive medium (OD615), pilot counter-assay for S. cerevisiae lifespan shortening project, permissive growth control (AID 705;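 active = growth inhibition above 25% in both replicates, a cutoff set 3 SD above the mean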). Conditions: OD615, 24 h, at 10 µM, stronger effect = higher value.
A short description of assay [10]: S. cerevisiae growth inhibition in restrictive medium, OD615, pilot screen, restrictive growth control, yeast lifespan reduction project (AID 706;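 active = growth inhibition above a set limit, 3 SD over mean compound inhibition, in both replicates, cut at about 43% in these data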;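 note: modified DeaD lifespan yeast strain shifted to restrictive glucose medium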). To be noted: OD615, 48 h, at 10 µM, stronger effect = higher value.
The nature of assay [11]: doxorubicin toxicity protection in MRP-1 cells – H69AR cells, CellTiter-Glo, duplicate, MRP-1 activator project, pilot screen (AID 807;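 active = viability increase at or above a cutoff of the median across tested compounds plus 3 SD, cut at about 8.5% in these data, passing the limit was not always enough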;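 note: compound pretreatment 18-22 h then 72 h combined with doxorubicin; 0% = doxorubicin alone and 100% = vehicle without doxorubicin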). To be noted: H69AR viability with doxorubicin, CellTiter-Glo luminescence; at 10 µM; stronger effect = higher value.
The nature of assay [12]: viability of HCT116 without oncogenic beta-catenin – human colon tumor cells, pilot screen (AID 823;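 active = cell viability at or below a set limit in both duplicate runs, the limit being the all-compound median minus 4 SD, cut at about 23% in these data, passing the limit was not always enough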;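 note: 0% = wells killed by 20 µM Hyamine and 100% = untreated DMSO cell wells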). Conditions: HCT116 beta-catenin knockout viability, CellTiter-Glo, 60 h; at 10 µM; stronger effect = lower value.
Assay [13] can be described thus: viability of PTEN-null HCT116 cells – cell-based, HCT116 clonal line, CellTiter-Glo, pilot screen (AID 824;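 active = viability at or below 27.92% in each of two runs, the all-compound median minus 4 SD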;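 note: 0% = 20 µM Hyamine control and 100% = vehicle cell control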). Conditions: HCT116 PTEN-deleted viability, 60 h, at 10 µM, stronger effect = lower value.
A short description of assay [14]: RAM pathway blockade in budding yeast – dse1pr::URA3 reporter, 5-FOA selection, pilot screen (AID 869;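 active = inhibition over a set limit, the all-compound mean plus 3 SD, in both replicate runs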;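 note: 0% = DMSO wells with no growth and 100% = 10 µM 1-NA-PP1 with full growth; RAM network block rescues cells from 5-FOA so hits raise OD615 growth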). Conditions: S. cerevisiae dse1pr::URA3 5-FOA growth, OD615, 2 d; at 10 µM; stronger effect = higher value; strain carries analog-sensitive mutant Cbk1 kinase.
A short description of assay [15]: RAM signaling pathway blockade in yeast – S. cerevisiae, Pdr1DBD-CYC8 efflux-inhibited sensitized strain, primary screen (AID 1298;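 active = RAM network inhibition above 8.4% in each of two replicates, 3 SD over the compound average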;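 note: 0% = DMSO untreated cells without growth and 100% = 10 µM 1-NA-PP1 full growth; higher means more yeast growth rescued from 5-FOA killing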). Conditions: S. cerevisiae cbk1-as DSE1-URA3 strain, 5-FOA growth OD615, 2 d; at 50 µM; stronger effect = higher value.
Where [16] appears, read: H69AR cells + 2 uM doxorubicin, measured here: viability with 2 uM doxorubicin, stronger effect = lower value.
Setting [17] is: H69AR cells, compound alone cytotoxicity.

Experimental findings from PubChem BioAssay are described below.

Structures are written as SMILES. Inconclusive results are not listed. Activity calls are given as the source filed them.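 Rule for the calls, unless noted: active = viability loss from added drug above about 55%, and viability with drug at most 40%, in both replicates (limit read from the data, passing the limit was not always enough); inconclusive = both conditions met in only one replicate; inactive = neither replicate meets both conditions.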

Sequence of Receptor tyrosine-protein kinase erbB-2 (Homo sapiens) (P04626 whole entry, looked up): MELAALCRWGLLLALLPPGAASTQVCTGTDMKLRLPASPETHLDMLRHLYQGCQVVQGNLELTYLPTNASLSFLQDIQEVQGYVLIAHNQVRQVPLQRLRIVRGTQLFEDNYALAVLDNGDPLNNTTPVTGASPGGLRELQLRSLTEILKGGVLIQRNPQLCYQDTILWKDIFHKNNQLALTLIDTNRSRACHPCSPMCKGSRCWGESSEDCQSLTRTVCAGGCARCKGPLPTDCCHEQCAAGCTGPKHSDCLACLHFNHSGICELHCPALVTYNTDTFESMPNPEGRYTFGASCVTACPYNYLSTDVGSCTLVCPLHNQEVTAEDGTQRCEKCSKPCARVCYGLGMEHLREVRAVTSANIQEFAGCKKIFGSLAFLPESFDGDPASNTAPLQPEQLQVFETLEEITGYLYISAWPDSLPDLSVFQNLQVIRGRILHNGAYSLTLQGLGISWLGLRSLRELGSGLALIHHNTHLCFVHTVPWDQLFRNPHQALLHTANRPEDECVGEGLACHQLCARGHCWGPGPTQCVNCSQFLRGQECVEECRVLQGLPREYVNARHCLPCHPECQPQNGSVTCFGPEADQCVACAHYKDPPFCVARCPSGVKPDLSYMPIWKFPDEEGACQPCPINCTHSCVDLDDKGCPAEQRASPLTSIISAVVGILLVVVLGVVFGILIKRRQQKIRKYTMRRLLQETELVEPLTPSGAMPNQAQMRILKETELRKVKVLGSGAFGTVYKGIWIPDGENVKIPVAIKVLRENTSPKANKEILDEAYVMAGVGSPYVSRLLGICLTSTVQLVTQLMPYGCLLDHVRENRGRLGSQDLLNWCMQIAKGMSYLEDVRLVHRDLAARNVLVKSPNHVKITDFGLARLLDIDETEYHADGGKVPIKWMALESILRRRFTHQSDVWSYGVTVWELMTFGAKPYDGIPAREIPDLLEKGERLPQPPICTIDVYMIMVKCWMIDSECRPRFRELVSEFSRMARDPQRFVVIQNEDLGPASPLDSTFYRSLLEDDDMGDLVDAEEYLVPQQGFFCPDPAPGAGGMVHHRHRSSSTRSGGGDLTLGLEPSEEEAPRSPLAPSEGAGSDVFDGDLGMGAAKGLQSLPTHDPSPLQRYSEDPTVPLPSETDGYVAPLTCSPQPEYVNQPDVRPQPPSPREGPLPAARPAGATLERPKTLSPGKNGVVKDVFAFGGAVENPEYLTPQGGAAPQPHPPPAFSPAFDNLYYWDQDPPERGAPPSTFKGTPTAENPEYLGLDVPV

Consider `O=C1NC2(Nc3ccccc31)C(=O)Nc1ccccc12` (stereo not given), for which the viability (as a rule, a read-out of living cells in per cent, often relative to untreated cells) in [1] was 99%; in assay [3], 99% (inactive); in assay [4], 86.8% (inactive); in [5], 156% (inactive); in assay [6] (setting [16]), 97.3%; in assay [6] (setting [17]) it was 156%. Besides, the viability in [12] is 98.8% (inactive); in assay [13], 85.2% (inactive). The Her2 level in assay [2] was 83% (inactive). In assay [6] (H69AR cells + 2 uM doxorubicin), the differential viability (reversal) was 58.3% (inactive). In addition, the inhibition (in general, the change of the read-out against control, counted positive when it falls) is -4.86% (inactive) in assay [7], -3.44% (inactive) in assay [8] and 1.85% (inactive) in assay [14]. In addition, the values for the growth inhibition in assay [9] and in [10] were 0.15% (inactive) and -6.17% (inactive), respectively. For the same molecule, the viability increase in assay [11] was -3.77% (inactive). Moreover, in [15], the RAM network inhibition was 2.35% (inactive).

For `CCCCc1nc2ccccc2n2cc3c(=O)n(C)c(=O)n(C)c3c12`, the viability in [1] is 86%; in [3], 86% (inactive); in [4], 106% (inactive); in assay [5], 89.6% (inactive); in [6] (setting [16]), 84.8%; in assay [6] (setting [17]), 89.6%. The viability was 95.8% (inactive) in [12] and 89.2% (inactive) in assay [13]. The Her2 level in [2] is 86% (inactive). Further, the differential viability (reversal) in assay [6] (H69AR cells + 2 uM doxorubicin) was 4.81% (inactive). Moreover, the inhibition in [7] was 0% (inactive); in [8], 2.17% (inactive); in [14], 1.36% (inactive). Further, the growth inhibition in [9] was -9.65% (inactive); in assay [10], -16.2% (inactive). In addition, in assay [11], the viability increase was -4.07% (inactive). Further, in assay [15], the RAM network inhibition was 0.47% (inactive).

For `COCCn1c(=N)c(C(=O)NCCc2ccccc2)cc2c(=O)n3cccc(C)c3nc21`, the viability in [1] was 63.5%; in [3] it was 63.5% (inactive); in assay [4], 86.6% (inactive); in assay [5], 92.5% (inactive); in [6] (setting [16]) it was 76.8%; in assay [6] (setting [17]), 92.5%. Also, the viability in assay [12] is 66.8% (inactive); in assay [13] it was 68.5% (inactive). In addition, the Her2 level in assay [2] was 69% (inactive). The differential viability (reversal) in assay [6] (H69AR cells + 2 uM doxorubicin) was 15.7% (inactive). Further, the inhibition was -0.38% (inactive) in assay [7], -8.83% (inactive) in assay [8] and 0.64% (inactive) in [14]. The growth inhibition is 1.32% (inactive) in assay [9] and -10.6% (inactive) in assay [10]. Moreover, in [11], the viability increase was -4.45% (inactive). Further, in assay [15], the RAM network inhibition is 0.2% (inactive).

On to `CCOC(=O)c1nc2sc3c(c2c(=O)[nH]1)CCCC3`, for which the viability in assay [1] was 80.5%; in [3], 80.5% (inactive); in assay [4], 93.8% (inactive); in assay [5], 83.5% (inactive); in assay [6] (setting [16]) it was 87.2%; in assay [6] (setting [17]), 83.5%. For the same molecule, the viability is 107% (inactive) in assay [12] and 99.3% (inactive) in assay [13]. Moreover, the Her2 level in [2] is 100% (inactive). The differential viability (reversal) in [6] (H69AR cells + 2 uM doxorubicin) was -3.7% (inactive). Moreover, the inhibition in [7] was -2.31% (inactive); in assay [8], -16% (inactive); in assay [14], 2.02% (inactive). In addition, the results for the growth inhibition in assay [9] and in assay [10] were 10.2% (inactive) and 12.2% (inactive), respectively. Moreover, the viability increase in [11] was -1.32% (inactive). Further, the RAM network inhibition in [15] was 3.93% (inactive).

Consider `O=C(c1cc(C2CC2)on1)N1CCN(C(c2ccccc2)c2ccccc2)CC1`, for which the viability is 84.5% in assay [1]; 84.5% (inactive) in assay [3]; 113% (inactive) in assay [4]; 87.7% (inactive) in [5]; 94.6% in assay [6] (setting [16]); 87.7% in [6] (setting [17]). Besides, the viability in assay [12] is 90.9% (inactive); in [13], 76.8% (inactive). For the same molecule, the Her2 level in assay [2] was 95.5% (inactive). Besides, the differential viability (reversal) in assay [6] (H69AR cells + 2 uM doxorubicin) was -6.88% (inactive). For the same molecule, the results for the inhibition in [7], in assay [8] and in assay [14] were 0.9% (inactive), -0.83% (inactive) and 0.66% (inactive), respectively. In addition, the growth inhibition in assay [9] was -17.5% (inactive); in assay [10], -18.4% (inactive). The viability increase in assay [11] was 2.29% (inactive). The RAM network inhibition in assay [15] was 7.26% (inactive).
